Only some compounds are listed: those with a hit (about 1.4% of all), similar ones and a draw of the others.
BCLXL inh = blocks human Bcl-xL binding to Bim BH3 peptide; Q07817; GST-Bcl-xL / FITC-Bim BH3 peptide fluorescence polarization; inhibition, % at 10.9 µM; 320,000 tested, 0.7% active;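 active = inhibition above the mean of all tested compounds plus 3 SD, cutoff set per campaign, cut at about 30% in these data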;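 note: inhibitors lower millipolarization by displacing the labeled peptide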
MEX-5 binding = C. elegans MEX-5 TCR-2 RNA binding activity; Q9XUB2; MEX-5/FITC-TCR2 RNA binding, fluorescence polarization; hits give low values; activity score (negative = inhibition of binding), % at 10 µM; 300,000 tested, 0.38% active; AID 1832;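 active = inhibition past about -25% in most replicates, and total fluorescence under double the plate's negative control median, limit read from the data; inconclusive = replicates evenly split on the limit, or fluorescence at least double controls; inactive = too little inhibition in most replicates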
eLon inh = inhibitors of E. coli Lon protease; inhibition, % at 7.94 µM; purified E. coli Lon protease, fluorescence polarization; 360,000 tested, 0.42% active; AID 602123; in the data active = inhibition above about 13%, passing the limit was not always enough
GLD-1 TGE inh = GLD-1-TGE RNA interaction inhibition (C. elegans); purified GLD-1 + fluorescein TGE RNA, fluorescence polarization; inhibition, % at 5.96 µM; Q17339; 320,000 tested, 0.44% active; AID 2280;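 active = percent inhibition above a per-plate cutoff, the plate mean of test compounds plus 3 SD, cut at about 30% in these data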
EBV gp42 block = EBV gp42 inhibition; Fluorescence polarization binding assay, mP read-out; inhibition, % (tested at 21.74 µM); 220,000 tested, 0.42% active; AID 1085; in the data active = inhibition above about 50%
Target sequence (Q1HVG2 whole entry, looked up): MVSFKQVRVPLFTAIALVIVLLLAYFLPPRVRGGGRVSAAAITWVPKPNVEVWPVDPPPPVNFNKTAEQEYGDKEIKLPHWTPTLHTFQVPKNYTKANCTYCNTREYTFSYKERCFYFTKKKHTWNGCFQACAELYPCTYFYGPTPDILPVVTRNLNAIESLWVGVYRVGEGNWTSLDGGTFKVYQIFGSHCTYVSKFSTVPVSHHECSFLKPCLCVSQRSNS
MCL1 BIM primary = inhibitors of human MCL1 binding to BIM-BH3 peptide. Q07820. GST-MCL1 / FITC-Bim-BH3 fluorescence polarization. inhibition, % at 10.9 µM. 320,000 tested, 0.68% active;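 active = inhibition above the mean inhibition of all tested compounds plus 3 SD, set per campaign, cut at about 40% in these data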;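 note: higher means more loss of mP so more displacement of Bim peptide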
Target sequence (Q07820 whole entry, looked up): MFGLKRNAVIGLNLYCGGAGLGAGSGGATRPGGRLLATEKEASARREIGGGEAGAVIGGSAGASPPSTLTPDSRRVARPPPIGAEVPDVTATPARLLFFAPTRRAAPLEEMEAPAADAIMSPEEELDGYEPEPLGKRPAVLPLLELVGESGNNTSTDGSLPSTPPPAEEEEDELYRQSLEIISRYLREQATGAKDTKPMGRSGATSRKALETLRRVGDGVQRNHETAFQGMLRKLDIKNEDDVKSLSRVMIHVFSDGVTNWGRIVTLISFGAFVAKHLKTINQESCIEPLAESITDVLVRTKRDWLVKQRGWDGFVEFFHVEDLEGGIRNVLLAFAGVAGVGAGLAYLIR
BCLXL inh confirm = counter-screen for MCL1 inhibitors: confirmation of human Bcl-xL inhibitors | shares compounds with MCL1 BIM primary | GST-Bcl-xL / FITC-Bim BH3 peptide FP binding | inhibition, % at 10.9 µM | 1,700 tested, 54% active;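 active = inhibition above a cutoff equal to the mean inhibition of all tested compounds plus 3 SD, cut at about 30% in these data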
MCL1 inh confirm = MCL1-BIM-BH3 interaction inhibition, confirmation. AID 2168. inhibition, % at 10.9 µM. 1,700 tested, 61% active. shares compounds with MCL1 BIM primary. GST-MCL1 / FITC-Bim-BH3 fluorescence polarization;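 active = inhibition above the average of all tested compounds plus 3 SD, cut at about 40% in these data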
Hits are given with their value; n = inactive; u = inconclusive; x = no result shown; + = active, no number.

SMILES	BCLXL inh	MEX-5 binding	eLon inh	GLD-1 TGE inh	EBV gp42 block	MCL1 BIM primary	others
Cc1cc(C)n2nc(SCC(=O)N(CCC#N)c3ccc(F)cc3)nc2n1	n	x	n	n	x	n
Cc1ccc(C(=O)OCC(=O)NC(=O)c2ccc(C(C)(C)C)cc2)c(O)c1	62.0	n	n	n	x	69.8	BCLXL inh confirm=n;MCL1 inh confirm=n
COc1ccc(Cl)cc1C(=O)NNC(=O)CSc1nnc2ccccn12	n	n	n	n	n	40	BCLXL inh confirm=n;MCL1 inh confirm=n
Cc1ccc(/C=C2\SC(=S)N(C3CCS(=O)(=O)C3)C2=O)o1 (centres undefined)	n	n	n	n	n	n
NC(=O)c1sc(=S)n2c1[nH]c(=O)c1sccc12	n	n	n	n	n	n
COc1ccc(N/C=C/C(=O)c2ccc(C)cc2)c([N+](=O)[O-])c1	n	n	n	n	x	n
C=CCn1c(CC#N)nnc1N1CCOCC1	n	n	n	n	n	65.1	BCLXL inh confirm=n;MCL1 inh confirm=n
CCn1cnc2scc(-c3ccccc3)c2c1=O	n	n	n	n	n	n
COCCNc1nc(-c2cc(C)n(CCc3ccc(OC)cc3)c2C)cs1	33	n	n	n	n	n
Cc1c(Br)c(O)c(Br)c2sc(=O)oc12	35.9	x	n	n	n	78.6	BCLXL inh confirm=n;MCL1 inh confirm=49.0
COc1cc(NC(C)C(=O)N2CC(C)OC(C)C2)cc(OC)c1 (centres undefined)	72.5	n	n	n	n	82.2	BCLXL inh confirm=n;MCL1 inh confirm=n
Cc1cc(=O)n2[nH]c(=O)c(N=Nc3ccccc3)c2[nH]1	n	-81.7	n	n	n	n
CC(=O)Nc1ccc(OS(=O)(=O)c2ccc(Cl)cc2)cc1	n	n	n	n	x	n
CN1C(=O)N(C)c2cccc3cccc1c23	n	n	n	n	x	n
CCC(C)(C)NC(=O)CN(C(=O)CCC(=O)Nc1nccs1)c1cccc(C)c1C	n	n	n	n	x	n
CCOC(=O)COc1nc2c(c(-c3ccco3)c1C#N)CCc1ccccc1-2	n	n	n	n	n	n
O=C(NNC(=O)c1csc(-c2cccnc2)n1)c1ccccc1	n	-26.4	n	n	n	n
O=C(CCc1ccc(S(=O)(=O)N2CCOCC2)cc1)N/N=C/c1ccc(O)c(O)c1O	n	n	n	n	n	46	BCLXL inh confirm=n;MCL1 inh confirm=59
O=C(c1c(O)c2ccccc2oc1=O)C1CCC1	n	n	n	n	n	n
COc1ccc(C(CNC(=O)Nc2ccc(Cl)cc2)N2CCN(C)CC2)cc1 (centres undefined)	n	n	n	n	x	n
S=c1[nH]c2ccccc2n2c(=S)[nH]nc12	n	-42	n	n	x	n
CC(C)Cn1c(=O)c(CCC(=O)Nc2ccc(N3CCOCC3)cc2)nc2cc(Cl)ccc21	n	n	n	n	x	n
CC1(C)CSC(=NCCc2ccccc2)N1	n	n	n	n	x	n
Cc1cc(C)n2[nH]c(=O)c(N=Nc3ccccc3)c2n1	n	n	n	n	n	n
COc1ccc(-n2c(C)ccc2-c2ccccc2)cn1	107	n	n	89	x	128	BCLXL inh confirm=89;MCL1 inh confirm=108
SMILES	BCLXL inh	MEX-5 binding	eLon inh	GLD-1 TGE inh	EBV gp42 block	MCL1 BIM primary	others
CCn1cc(C(=O)NCc2ccco2)c(=O)c2cc(S(=O)(=O)N3CCCCCC3)ccc21	n	n	n	n	n	n
O=C1/C(=C\c2cc(Br)cc(Br)c2O)SC(=S)N1Cc1ccccc1	n	n	n	n	x	50.6	BCLXL inh confirm=n;MCL1 inh confirm=48.8
CCNc1c2c3c(cccc3n(C)c1=O)C(=O)c1ccccc1-2	+	u	x	164.2	n	+	BCLXL inh confirm=+;MCL1 inh confirm=+
Cc1ccccc1CC1(CO)CCCN(C(=O)Cc2c(F)ccc(F)c2F)C1 (centres undefined)	x	n	n	x	x	x
Nc1c(C(=O)Nc2ccc(S(=O)(=O)N3CCCC3)cc2)sc2nc3ccc(OC(F)(F)F)cc3cc12	57.3	n	n	n	n	48.4	BCLXL inh confirm=35.5;MCL1 inh confirm=41.7
O=C(c1ccc(F)cc1)[C@@H]1[C@@H](C(=O)c2ccccc2)[C@@]2(C(=O)Nc3ccccc32)[C@H]2c3ccccc3C=CN12	n	n	x	34	n	n
Oc1ccc(C2=Nn3c(nnc3-c3ccco3)SC2)cc1O	n	n	n	n	n	60	BCLXL inh confirm=n;MCL1 inh confirm=73
O=c1oc2c(O)c(O)cc3c(=O)oc4c(O)c(O)cc1c4c23	74.1	x	n	n	86.5	97.2	BCLXL inh confirm=79.4;MCL1 inh confirm=98.2
Cn1c(=O)c(Nc2ccc(Cl)cc2)c2c3c(cccc31)C(=O)c1ccccc1-2	+	-40.8	x	172.0	176.4	+	BCLXL inh confirm=161.9;MCL1 inh confirm=197.2
CC(=O)N1CC=C2C(C#N)=C(N)C(C#N)(C#N)C(CCc3ccccc3)C2C1 (centres undefined)	n	n	n	n	n	n
O=Cc1c(Sc2ccccn2)nc2ccccn2c1=O	53.0	n	n	n	n	63.1	BCLXL inh confirm=n;MCL1 inh confirm=n
O=C(c1ccc(Cl)cc1)n1c(NCc2ccccc2)n[nH]c1=S	n	n	n	n	n	n
Cc1ccc(CNC(=O)C2CCC(=O)N(Cc3cccc(C(F)(F)F)c3)C2)o1 (centres undefined)	n	n	n	n	x	n
O=C1/C(=C/c2cccc(F)c2)Oc2cc(O)ccc21	74.6	u	n	69.5	x	66.2	BCLXL inh confirm=83.3;MCL1 inh confirm=97.5
O=C(Nc1ccc(Nc2ccncc2)cc1)c1ccc(Nc2ccnc3ccc([N+](=O)[O-])cc23)cc1[N+](=O)[O-]	n	n	n	n	n	42.8	BCLXL inh confirm=n;MCL1 inh confirm=n
O=C(OCCc1ccccc1)c1cc(O)c(O)c(O)c1	n	u	n	n	x	54	BCLXL inh confirm=41;MCL1 inh confirm=75
Cc1ccc(CN2CCN(Cc3ccc4cc(F)ccc4n3)CC2CCO)o1 (centres undefined)	n	n	n	n	n	n
COc1ccccc1NC(=O)Cn1c(O)c(N=NC(=O)c2ccccc2O)c2ccccc21	n	n	n	n	n	50	BCLXL inh confirm=n;MCL1 inh confirm=62
C/C(CC(=O)Nc1ccccn1)=N\NC(=O)c1cccc(C)c1	n	n	n	n	n	n
CNCc1cc(C)n(-c2cc(S(=O)(=O)N3CCOCC3)ccc2N2CCCC2)c1C	x	x	n	x	x	x
CCN(CC)C(=O)COc1ccc2c(-c3ccccc3)cc(=O)oc2c1	n	n	n	n	x	+	BCLXL inh confirm=n;MCL1 inh confirm=n
CS(=O)(=O)N(Cc1nc(-c2ccc(F)cc2)no1)c1ccccc1Cl	n	x	n	n	x	n
Cn1c(=O)c2[nH]c(CSCc3ccccc3)nc2n(C)c1=O	x	x	n	x	x	x
CCOC(=O)C1=C(CSc2nc3c(cc2C#N)CN(C)CC3)OC(N)=C(C#N)C1c1ccccc1 (centres undefined)	68	n	n	n	n	85	BCLXL inh confirm=n;MCL1 inh confirm=n
Cc1cccc(N=C2NC(=O)S/C2=C\c2ccco2)c1	35.0	n	n	n	n	42.4	BCLXL inh confirm=n;MCL1 inh confirm=n

Screening data as filed in PubChem BioAssay.
